# Test results reported in PubChem BioAssay.
# Activity calls are given as the source filed them.
# Assays:
# [1] = test system: Human papillomavirus type 1a protein E7 (residues 44-93); experiment: HPV1a E7 fragment binders on microarrays, primary screen, biochemical, small-molecule microarray, residues 44-93, 635 nm fluorescence (AID 1108); details: small-molecule microarray binding, fluorescence 635 nm; higher = more signal;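 note: E7 fragment applied at 1 µg/mL in TBST for 1 h at 4 C; score combines spot fluorescence with its signal to noise ratio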
# [2] = modulators of HCV replicon luciferase signal, primary screen, HCV replication inhibitor project, Huh7 cells, luciferase reporter (AID 1109); details: 48 h, higher = more signal;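 note: huh7 hepatoma cells harbouring a luciferase neomycin HCV replicon reporter; luciferase luminescence as measure of HCV replicon replication; test concentration not given here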
# [3] = biological target: Left-right determination factor 2 (Homo sapiens) (UniProt O00292); experiment: LEFTY2 binders on small-molecule microarrays, primary screen, biochemical, small-molecule microarray, 635 nm fluorescence scan (AID 1110); details: LEFTY2 binding, higher = more signal
# Chain of Left-right determination factor 2 (Homo sapiens) (O00292 whole entry, looked up): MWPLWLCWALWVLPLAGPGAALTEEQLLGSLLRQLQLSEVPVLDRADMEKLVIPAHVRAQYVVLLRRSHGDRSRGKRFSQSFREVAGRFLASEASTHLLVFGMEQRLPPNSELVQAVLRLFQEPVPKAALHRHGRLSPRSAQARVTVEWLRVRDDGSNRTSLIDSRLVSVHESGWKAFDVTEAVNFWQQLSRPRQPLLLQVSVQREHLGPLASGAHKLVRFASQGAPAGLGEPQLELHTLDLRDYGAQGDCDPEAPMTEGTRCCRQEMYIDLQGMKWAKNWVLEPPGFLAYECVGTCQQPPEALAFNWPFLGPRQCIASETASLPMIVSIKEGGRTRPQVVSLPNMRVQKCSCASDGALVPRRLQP
# [4] = biological target: Calmodulin-1 (Homo sapiens) (UniProt P0DP23); experiment: CALM1 binders on microarrays, EGTA buffer, profiling panel, biochemical, small-molecule microarray, Cy5-labelled CALM1 (AID 1111); details: Cy5-CALM1 binding fluorescence, higher = more signal;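 note: labelled calmodulin applied in Tris saline Tween buffer holding calcium plus EGTA and DTT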
# [5] = biological target: Calmodulin-1 (Homo sapiens) (UniProt P0DP23); experiment: calcium-bound CALM1 binders on microarrays, profiling panel, artefact control for SMM control-protein annotation, biochemical, small-molecule microarray, Cy5-labelled CALM1, plus calcium (AID 1112); details: Cy5-CALM1 binding fluorescence, higher = more signal;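 note: score merges spot fluorescence with signal to noise from triplicate slides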
# [6] = small-molecule microarray binders of probe aWnt5a, primary screen, biochemical, biotinylated probe, 635/667 nm fluorescence (AID 1113); details: higher = more signal;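 note: score merges 667 nm fluorescence intensity with signal-to-noise per printed feature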
# [7] = small-molecule microarray binders of probe aShh, primary screen, biochemical, biotinylated probe, 635/667 nm fluorescence (AID 1114); details: higher = more signal;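 note: probe is biotin-labelled aShh protein from a stem cell growth factor screen; measures binding of labelled protein to compounds printed on the slide; score merges feature fluorescence at 667 nm with signal-to-noise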
# [8] = small-molecule microarray binders of probe aNog, primary screen, biochemical, biotinylated probe, 635/667 nm fluorescence (AID 1115); details: higher = more signal;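 note: probe is biotinylated aNog protein used at 0.15 µg/mL for 1 h at 4 C; z-score combines 667 nm fluorescence of each spot with its signal to noise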
# [9] = biological target: Torsin-1A-interacting protein 1 (Homo sapiens) (UniProt Q5JTV8); experiment: LAP1 binders from COS7 cell lysate, primary screen, small-molecule microarray, 635/667 nm fluorescence (AID 1116); details: COS7-hLAP1 lysate binding, 635 nm fluorescence, higher = more signal
# Chain of Torsin-1A-interacting protein 1 (Homo sapiens) (Q5JTV8 whole entry, looked up): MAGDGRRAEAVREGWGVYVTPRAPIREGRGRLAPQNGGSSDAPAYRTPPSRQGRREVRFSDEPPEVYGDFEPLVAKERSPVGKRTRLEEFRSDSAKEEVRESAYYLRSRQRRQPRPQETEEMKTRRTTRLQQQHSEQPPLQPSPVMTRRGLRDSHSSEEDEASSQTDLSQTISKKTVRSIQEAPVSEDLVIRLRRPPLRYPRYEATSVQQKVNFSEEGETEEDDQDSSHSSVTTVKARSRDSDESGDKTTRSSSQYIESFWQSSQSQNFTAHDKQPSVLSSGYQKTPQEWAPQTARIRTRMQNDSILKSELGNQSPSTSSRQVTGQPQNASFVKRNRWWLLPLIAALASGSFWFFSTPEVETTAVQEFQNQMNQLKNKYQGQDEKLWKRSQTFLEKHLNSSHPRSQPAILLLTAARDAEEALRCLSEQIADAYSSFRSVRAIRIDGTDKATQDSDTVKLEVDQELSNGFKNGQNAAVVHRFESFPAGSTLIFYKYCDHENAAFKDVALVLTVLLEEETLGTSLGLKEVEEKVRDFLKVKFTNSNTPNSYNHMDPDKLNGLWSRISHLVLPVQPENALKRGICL
# [10] = biological target: Alpha-bungarotoxin (Bungarus multicinctus) (UniProt P60615); experiment: alpha-bungarotoxin binders on microarray, profiling panel, artefact control for SMM control protein annotation, biochemical, small-molecule microarray, Alexa647 label, 635/667 nm fluorescence (AID 1117); details: alpha-BTX-A647 binding fluorescence, higher = more signal
# Chain of Alpha-bungarotoxin (Bungarus multicinctus) (P60615 whole entry, looked up): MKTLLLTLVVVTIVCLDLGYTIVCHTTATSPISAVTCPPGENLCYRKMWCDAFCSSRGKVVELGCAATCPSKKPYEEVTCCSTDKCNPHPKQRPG
# [11] = biological target: Albumin (Bos taurus) (UniProt P02769); experiment: bovine serum albumin binders on microarray, profiling panel, artefact control for SMM control protein annotation, biochemical, small-molecule microarray, Alexa647 label, 635/667 nm fluorescence (AID 1118); details: BSA-A647 binding, fluorescence 635 nm, higher = more signal;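 note: score merges 667 nm emission intensity and signal-to-noise per printed compound spot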
# Chain of Albumin (Bos taurus) (P02769 whole entry, looked up): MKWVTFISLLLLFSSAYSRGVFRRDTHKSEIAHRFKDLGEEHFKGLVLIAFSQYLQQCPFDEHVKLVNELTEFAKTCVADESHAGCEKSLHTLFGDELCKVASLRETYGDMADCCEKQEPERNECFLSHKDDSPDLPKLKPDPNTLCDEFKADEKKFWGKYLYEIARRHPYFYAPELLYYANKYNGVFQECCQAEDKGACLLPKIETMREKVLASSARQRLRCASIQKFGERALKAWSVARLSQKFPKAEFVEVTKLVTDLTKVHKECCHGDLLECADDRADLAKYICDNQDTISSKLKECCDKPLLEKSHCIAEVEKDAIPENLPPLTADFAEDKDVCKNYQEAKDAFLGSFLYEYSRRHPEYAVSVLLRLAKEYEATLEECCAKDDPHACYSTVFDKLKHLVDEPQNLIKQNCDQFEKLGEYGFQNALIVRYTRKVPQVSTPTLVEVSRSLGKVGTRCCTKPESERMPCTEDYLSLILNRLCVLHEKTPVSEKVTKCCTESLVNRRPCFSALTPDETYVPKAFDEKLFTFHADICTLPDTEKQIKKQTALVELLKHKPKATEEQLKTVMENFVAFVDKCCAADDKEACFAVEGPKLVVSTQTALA
# [12] = small-molecule microarray binders of probe aXIP, primary screen, biochemical, NeuroSMM set, 635/667 nm fluorescence (AID 1119); details: higher = more signal, called active from +8 up or from −8 down;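 note: probe is the protein aXip251-270 applied at 1 µg/mL to compound-printed slides; binding of probe to printed compounds measured as 667 nm fluorescence plus signal to noise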
# [13] = small-molecule binders of probe aNOTCH3, primary screen, biochemical, small-molecule microarray, 635/667 nm fluorescence (AID 1120); details: higher = more signal;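 note: probe is a biotin-tagged antibody raised against NOTCH3 rather than NOTCH3 protein; score merges spot fluorescence near 667 nm with spot signal to noise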
# [14] = small-molecule binders of probe aNOTCH2, primary screen, biochemical, small-molecule microarray, 635/667 nm fluorescence (AID 1121); details: higher = more signal;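 note: score merges feature fluorescence read at 667 nm with its signal to noise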
# [15] = biological target: Carbonic anhydrase 2 (Homo sapiens) (UniProt P00918); experiment: CAII small-molecule binders, profiling panel, biochemical, small-molecule microarray, Alexa647-labelled CAII (AID 1122); details: CAII-A647 binding fluorescence, higher = more signal
# [16] = COS7 lysate on small-molecule microarray, probe aHis, 635 nm (AID 1123); details: COS7 cell lysate, fluorescence, higher = more signal;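 note: z-score combines 667nm fluorescence intensity with signal-to-noise per printed compound spot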
# [17] = compound binding in COS7 lysate, probe aLAP1, primary screen, cell lysate, small-molecule microarray (AID 1124); details: probe aLAP1, fluorescence, higher = more signal;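 note: lysate comes from COS7 cells expressing LAP1 and is applied at 0.3 µg/mL; score merges spot fluorescence near 667 nm with signal-to-noise over triplicate slides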
# [18] = test system: Sam68 (KHDRBS1); experiment: Sam68 small-molecule binders, primary screen, biochemical, small-molecule microarray, 635 nm fluorescence (AID 1125); details: small-molecule microarray binding, higher = more signal;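 note: score merges 667 nm channel intensity with signal to noise over triplicate slides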
# [19] = test system: Chordin-like protein 2 (CHRDL2); experiment: CHRDL2 small-molecule binders, primary screen, biochemical, small-molecule microarray, 635 nm fluorescence (AID 1126); details: small-molecule microarray binding, fluorescence 635 nm; higher = more signal;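 note: printed compound slides probed with Chrdl2 protein at 4 µg/mL for 1 h at 4 C; score merges 667 nm emission intensity with signal to noise over three replicate slides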
# [20] = biological target: Concanavalin-A (Canavalia ensiformis) (UniProt P02866); experiment: ConA small-molecule binders, primary screen, artefact control for SMM control protein annotation, biochemical, small-molecule microarray, Alexa647 label, 635 nm (AID 1127); details: ConA-A647 binding fluorescence, higher = more signal;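 note: z combines 667 nm emission intensity with signal-to-noise across three replicate slides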
# Chain of Concanavalin-A (Canavalia ensiformis) (P02866 whole entry, looked up): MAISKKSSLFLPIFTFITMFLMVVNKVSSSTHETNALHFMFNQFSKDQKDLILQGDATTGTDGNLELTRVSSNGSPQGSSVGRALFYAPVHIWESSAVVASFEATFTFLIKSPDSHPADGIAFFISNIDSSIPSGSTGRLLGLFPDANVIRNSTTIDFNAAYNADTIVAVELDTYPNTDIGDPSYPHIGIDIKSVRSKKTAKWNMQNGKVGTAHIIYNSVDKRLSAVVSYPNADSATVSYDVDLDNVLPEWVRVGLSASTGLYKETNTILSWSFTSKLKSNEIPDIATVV
Structure (SMILES),composite z-score [1],z-score [2],composite z-score [3],composite z-score [4],composite z-score [5],composite z-score [6],composite z-score [7],composite z-score [8],composite z-score [9],composite z-score [10],composite z-score [11],composite Z-score [12],composite z-score [13],composite z-score [14],composite z-score [15],composite z-score [16],composite z-score [17],composite z-score [18],composite z-score [19],composite z-score [20]
COC(=O)[C@H](C)NC(=O)CCC1CC(OC(=O)NCc2ccc3c(c2)OCO3)CC2(CCCC(COC(=O)NCCc3ccccc3OC)O2)O1 (stereo not given in full),0.776,-0.941,0.0048,-0.173,0.351,-0.219,-0.206,-0.0653,0.561,0.253,0.159,0.0923 (inactive),-0.125,-0.0646,0.472,1.36,0.117,0.735,-0.0443,-0.706
O=C1C[C@@H](O)[C@@H](O)[C@@H]2[C@@H]3C(=O)N(C[C@@H]4CCCO4)C(=O)[C@@H]3CC[C@@H]12,0.27,-0.321,0.723,0.187,-0.426,-0.0239,-0.106,-0.303,0.119,0.506,-0.0039,-0.286 (inactive),0.0547,-0.111,-0.0061,0.725,0.181,0.666,0.348,0.852
CCOC(=O)C1=NO[C@@]2(C=C(Br)C3(OCCCO3)[C@H]3O[C@H]32)C1,0.339,-0.154,1.13,-2.14,-2.64,-0.138,0.0952,-0.452,-0.143,2.04,-1.04,0.44 (inactive),0.0962,-0.14,0.486,0.336,-0.145,-0.268,1.52,0.313
O=C(NN=C1C[C@@H](O)[C@@H](O)[C@@H]2[C@@H]3C(=O)N(C4CCCCC4)C(=O)[C@@H]3CC[C@@H]12)OCc1ccccc1,-0.671,-0.771,0.482,-0.367,-0.606,-0.115,0.0156,-0.0522,-0.534,-0.0382,0.566,-0.243 (inactive),-0.0873,-0.258,-0.129,-0.107,1.74,-0.881,0.425,0.457
O=C1[C@H]2[C@H]3[C@H](O)[C@H](O)CC(=NOC[C@@H](O)COCc4ccco4)[C@@H]3CC[C@H]2C(=O)N1C[C@@H]1CCCO1,0.0714,0.557,1.11,-1.05,-1.73,-0.117,-0.0553,-0.218,0.3,-0.075,0.63,0.381 (inactive),-0.0345,-0.0986,-0.267,0.155,0.174,0.902,1.53,-0.281
CO[C@H]1COC(=O)CC=C[C@@H](C)[C@H](OC)COC(=O)[C@@H]2CCCN2C(=O)CC=C[C@@H]1C,-0.298,0.443,1.32,-1.02,-1.82,-0.0819,-0.138,-0.748,0.159,-0.41,-0.871,0.668 (inactive),-0.0077,-0.107,-0.377,-0.339,-0.322,0.672,1.32,-0.222
